Laboratory results reported in PubChem BioAssay (Tox21).
Results filed as inconclusive are left out. Entries that show only a call come without a potency. Active and inactive are the calls of the source. Unless noted, the call rests on the fitted dose curve; in most records, active means well fitted curve in the direction sought with a large enough effect in the repeat runs; inconclusive means weak or mixed curves; inactive means no such curve, though single readings can be large; an effect the other way counts as inactive or inconclusive.

Legend:
[1] = molecular target: Aryl hydrocarbon receptor (Homo sapiens) (UniProt P35869); test: qHTS assay to identify small molecule that activate the aryl hydrocarbon receptor (AhR) signaling pathway (AID 743085);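 further: HG2L7.5c1 human HepG2 liver cells with stably integrated DRE-driven firefly reporter; series mostly up to about 70 µM; nearly all actives have a fitted effect of over 15% in size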
Chain of Aryl hydrocarbon receptor (Homo sapiens) (P35869 whole entry, looked up): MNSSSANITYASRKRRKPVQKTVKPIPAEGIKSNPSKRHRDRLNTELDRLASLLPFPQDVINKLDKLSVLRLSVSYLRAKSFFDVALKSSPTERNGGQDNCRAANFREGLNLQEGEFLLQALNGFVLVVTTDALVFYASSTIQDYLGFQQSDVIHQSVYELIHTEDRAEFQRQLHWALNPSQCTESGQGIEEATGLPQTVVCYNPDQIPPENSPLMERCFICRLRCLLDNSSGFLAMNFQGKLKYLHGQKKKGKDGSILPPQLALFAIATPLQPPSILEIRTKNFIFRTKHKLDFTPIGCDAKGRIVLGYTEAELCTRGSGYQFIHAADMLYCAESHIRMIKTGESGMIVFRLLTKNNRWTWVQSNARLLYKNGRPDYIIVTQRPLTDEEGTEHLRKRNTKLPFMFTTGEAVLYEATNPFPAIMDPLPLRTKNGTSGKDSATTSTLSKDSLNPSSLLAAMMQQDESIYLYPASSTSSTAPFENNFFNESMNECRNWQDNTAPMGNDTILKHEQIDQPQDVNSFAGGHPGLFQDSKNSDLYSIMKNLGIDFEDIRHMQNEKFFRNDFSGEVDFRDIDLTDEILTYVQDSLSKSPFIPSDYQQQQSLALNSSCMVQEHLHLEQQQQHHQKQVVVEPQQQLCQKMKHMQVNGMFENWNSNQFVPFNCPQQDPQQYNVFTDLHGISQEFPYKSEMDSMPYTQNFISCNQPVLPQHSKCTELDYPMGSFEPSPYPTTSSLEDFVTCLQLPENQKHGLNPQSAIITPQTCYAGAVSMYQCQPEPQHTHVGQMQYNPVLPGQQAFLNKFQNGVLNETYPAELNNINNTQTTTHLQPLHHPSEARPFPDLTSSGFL
Procedure, shortened: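 Luminescence (ONE-Glo) from a dioxin-responsive-element luciferase reporter in HG2L7.5c1 HepG2 cells after 24 hr compound exposure at 37C; viability measured by CellTiter-Fluor fluorescence beforehand.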

[2] = qHTS assay to identify small molecule that activate the aryl hydrocarbon receptor (AhR) signaling pathway - cell viability counter screen (AID 743086);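 further: HepG2 liver cells carrying the AhR DRE luciferase reporter; series mostly up to about 70 µM; nearly all actives have a fitted effect of over 45% in size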
Procedure, shortened: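 Cytotoxicity counter screen: CellTiter-Fluor signal (30 min, 37 C) in 4000 HepG2 cells/well carrying the DRE-luciferase reporter, following 24 h compound exposure at 37 C.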

[3] = molecular target: Peroxisome proliferator-activated receptor gamma (Homo sapiens) (UniProt P37231); test: qHTS assay to identify small molecule agonists of the peroxisome proliferator-activated receptor gamma (PPARg) signaling pathway (AID 743094; active means well fitted activation curve with a large enough effect in the signal ratio in the repeat runs, not every such curve was filed as active; the % refers to the signal ratio)
Chain of Peroxisome proliferator-activated receptor gamma (Homo sapiens) (P37231 whole entry, looked up): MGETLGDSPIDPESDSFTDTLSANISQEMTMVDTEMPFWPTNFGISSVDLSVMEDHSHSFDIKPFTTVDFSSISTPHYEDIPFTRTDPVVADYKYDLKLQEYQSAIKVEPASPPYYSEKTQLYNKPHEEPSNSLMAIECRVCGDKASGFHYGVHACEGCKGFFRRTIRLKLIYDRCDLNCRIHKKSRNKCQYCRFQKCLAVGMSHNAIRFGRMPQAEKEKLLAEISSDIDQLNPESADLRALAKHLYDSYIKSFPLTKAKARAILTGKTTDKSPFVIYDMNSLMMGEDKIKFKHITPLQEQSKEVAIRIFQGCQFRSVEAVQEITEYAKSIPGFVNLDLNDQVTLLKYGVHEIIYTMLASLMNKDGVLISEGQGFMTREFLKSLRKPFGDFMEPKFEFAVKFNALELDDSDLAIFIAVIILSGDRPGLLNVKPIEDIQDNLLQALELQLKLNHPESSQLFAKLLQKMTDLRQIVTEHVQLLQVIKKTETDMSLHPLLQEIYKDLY
Procedure, shortened: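 Agonism was assessed in a beta-lactamase reporter system, HEK293H cells with a stably integrated UAS-bla construct under PPARg control; the 17 h treatment at 37C preceded a 1 h room-temperature FRET substrate read.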

[4] = molecular target: Peroxisome proliferator-activated receptor gamma (Homo sapiens) (UniProt P37231); test: qHTS assay to identify small molecule antagonists of the peroxisome proliferator-activated receptor gamma (PPARg) signaling pathway (AID 743191; calls by dose curve; further: series mostly up to about 63 µM; nearly all actives have a fitted effect of over 30% in size)
Procedure, shortened: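 Beta-lactamase reporter under UAS control in HEK293H PPARg-bla cells; compound treatment 17 h at 37C. Read-out: fluorescence intensity after 1 h room-temperature incubation with LiveBLAzer B/G FRET substrate.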

[5] = qHTS assay to identify small molecule antagonists of the peroxisome proliferator-activated receptor gamma (PPARg) signaling pathway - cell viability counter screen (AID 743194); further: nearly all actives have a fitted effect of over 55% in size
Procedure, shortened: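 Viability was measured as CellTiter-Glo luminescence in GeneBLAzer PPARg UAS-bla HEK293H cells. These cells had been exposed 17 h at 37 C to compounds together with rosiglitazone at 50 nM final, with the beta-lactamase readout taken in the same wells.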

[6] = qHTS assay for small molecule agonists of the antioxidant response element (ARE) signaling pathway (AID 743202; active means well fitted activation curve with a large enough effect in the signal ratio in the repeat runs, not every such curve was filed as active; the % refers to the signal ratio; further: potency means the concentration at half of the fitted maximal effect)
Procedure, shortened: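 After 16 hours of compound treatment at 37 C, HepG2 cells with a stably integrated ARE-driven beta-lactamase reporter were loaded 2 hours at room temperature with LiveBLAzer B/G FRET substrate and fluorescence intensity measured.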

[7] = qHTS assay for small molecule agonists of the antioxidant response element (ARE) signaling pathway - cell viability counter screen (AID 743203; calls by dose curve; further: nearly all actives have a fitted effect of over 55% in size)
Procedure, shortened: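 ATP content via CellTiter-Glo luminescence served as the viability measure. Cells: ARE-bla HepG2, 2,000 per well. Exposure: 16 hrs, 37C/5% CO2.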

[8] = qHTS assay for small molecule activators of the heat shock response signaling pathway - cell viability counter screen (AID 743209); further: nearly all actives have a fitted effect of over 50% in size
Procedure, shortened: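 Compounds dissolved in DMSO were added to overnight-plated HSE-bla HeLa cells and left 5 h at 37 C. Cell viability was quantified by luminescence using CellTiter-Glo.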

[9] = qHTS assay for small molecule activators of the heat shock response signaling pathway (AID 743210; active means well fitted activation curve with a large enough effect in the signal ratio in the repeat runs, with a control signal flat, not every such curve was filed as active; the % refers to the signal ratio; further: series mostly up to about 63 µM)
Procedure, shortened: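 Compound exposure lasted 5 h at 37 C in HeLa cells carrying a heat-shock-element-driven beta-lactamase reporter. Read-out: fluorescence intensity after 2.5 h room-temperature loading with LiveBLAzer B/G FRET substrate.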

[10] = qHTS assay to identify small molecule agonists of the peroxisome proliferator-activated receptor delta (PPARd) signaling pathway - cell viability counter screen (AID 743211); further: nearly all actives have a fitted effect of over 55% in size
Procedure, shortened: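 Viability was measured as CellTiter-Glo luminescence (30 min, room temperature) in the same wells as the beta-lactamase readout. GeneBLAzer PPARd UAS-bla HEK293H cells received compound after 5 h plating and were incubated 17 h at 37 C.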

[11] = molecular target: Peroxisome proliferator-activated receptor delta (Homo sapiens) (UniProt Q03181); test: qHTS assay to identify small molecule agonists of the peroxisome proliferator-activated receptor delta (PPARd) signaling pathway (AID 743212; calls by dose curve)
Chain of Peroxisome proliferator-activated receptor delta (Homo sapiens) (Q03181 whole entry, looked up): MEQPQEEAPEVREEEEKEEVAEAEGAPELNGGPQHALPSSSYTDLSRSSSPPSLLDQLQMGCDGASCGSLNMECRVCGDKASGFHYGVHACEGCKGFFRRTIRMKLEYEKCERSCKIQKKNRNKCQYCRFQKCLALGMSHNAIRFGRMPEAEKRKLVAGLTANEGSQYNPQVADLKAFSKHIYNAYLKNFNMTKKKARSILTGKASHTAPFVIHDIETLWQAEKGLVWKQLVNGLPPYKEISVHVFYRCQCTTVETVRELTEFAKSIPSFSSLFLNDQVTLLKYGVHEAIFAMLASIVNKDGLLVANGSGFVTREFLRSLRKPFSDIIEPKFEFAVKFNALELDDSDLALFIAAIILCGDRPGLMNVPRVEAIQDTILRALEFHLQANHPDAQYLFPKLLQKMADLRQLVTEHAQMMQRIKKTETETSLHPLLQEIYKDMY
Procedure, shortened: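 Beta-lactamase reporter readout: a ratiometric FRET signal from the LiveBLAzer substrate after 2 h at room temperature. Compound exposure at 37 °C in PPARδ-bla HEK293H cells driven by an upstream activator sequence.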

[12] = qHTS assay to identify small molecule antagonists of the peroxisome proliferator-activated receptor delta (PPARd) signaling pathway - cell viability counter screen (AID 743213); further: nearly all actives have a fitted effect of over 50% in size
Procedure, shortened: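 Agonist-stimulated (L165041, 300 nM final) HEK293H PPARd UAS-bla cells are exposed to compounds for 17 h at 37 C, and ATP-based luminescence (CellTiter-Glo) from the same wells reports cytotoxicity.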

[13] = qHTS assay to identify small molecule agonists of the farnesoid-X-receptor (FXR) signaling pathway - cell viability counter screen (AID 743218); further: nearly all actives have a fitted effect of over 45% in size
Procedure, shortened: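 Quantitative HTS counter screen measuring ATP-based viability via CellTiter-Glo luminescence in HEK 293T cells carrying a UAS-driven beta-lactamase reporter, after 16 h compound exposure at 37 C.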

[14] = qHTS assay to identify small molecule antagonists of the farnesoid-X-receptor (FXR) signaling pathway - cell viability counter screen (AID 743221; active means well fitted cell-killing curve with a large enough effect in the repeat runs, not every such curve was filed as active; further: nearly all actives have a fitted effect of over 50% in size)
Procedure, shortened: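 Cytotoxicity counter screen run in the FXR-bla reporter wells: HEK 293T cells exposed to compound with 50 uM (final) chenodeoxycholic acid for 16 h, 37 C, then viability measured by CellTiter-Glo luminescence after 30 min, room temperature.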

[15] = molecular target: Vitamin D3 receptor (Homo sapiens) (UniProt P11473); test: qHTS assay to identify small molecule agonists of the vitamin D receptor (VDR) signaling pathway (AID 743222; calls by dose curve)
Chain of Vitamin D3 receptor (Homo sapiens) (P11473 whole entry, looked up): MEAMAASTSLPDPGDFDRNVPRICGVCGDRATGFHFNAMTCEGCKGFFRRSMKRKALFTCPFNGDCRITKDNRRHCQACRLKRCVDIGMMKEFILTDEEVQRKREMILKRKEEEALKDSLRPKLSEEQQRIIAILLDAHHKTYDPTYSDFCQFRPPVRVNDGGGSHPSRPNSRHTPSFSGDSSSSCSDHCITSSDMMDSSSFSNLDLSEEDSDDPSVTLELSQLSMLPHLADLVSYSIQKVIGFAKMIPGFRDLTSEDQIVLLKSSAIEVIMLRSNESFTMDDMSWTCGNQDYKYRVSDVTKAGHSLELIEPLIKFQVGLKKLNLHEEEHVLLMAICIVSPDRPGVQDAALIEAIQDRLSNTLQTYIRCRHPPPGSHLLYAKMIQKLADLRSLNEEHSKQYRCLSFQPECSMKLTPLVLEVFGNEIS
Procedure, shortened: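 Tox21 cell reporter format: VDR-bla line, 16 h compound exposure in 5% CO2 at 37C, then fluorescence intensity after 2 h with LiveBLAzer B/G FRET substrate.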

[16] = molecular target: Vitamin D3 receptor (Homo sapiens) (UniProt P11473); test: qHTS assay to identify small molecule antagonists of the vitamin D receptor (VDR) signaling pathway (AID 743223; active means well fitted inhibition curve with a large enough effect in the signal ratio in the repeat runs, not every such curve was filed as active; the % refers to the signal ratio)
Procedure, shortened: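 Antagonist mode: compound added to VDR-bla cells alongside agonist 1alpha,25-dihydroxyvitamin D3 (3 nM final), incubation 16 h at 37C. Read-out is LiveBLAzer FRET fluorescence, 2 h at room temperature.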

[17] = molecular target: Peroxisome proliferator-activated receptor delta (Homo sapiens) (UniProt Q03181); test: qHTS assay to identify small molecule antagonists of the peroxisome proliferator-activated receptor delta (PPARd) signaling pathway (AID 743215; active means well fitted inhibition curve with a large enough effect in the signal ratio in the repeat runs, not every such curve was filed as active; the % refers to the signal ratio; further: series mostly up to about 62 µM)
Procedure, shortened: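 Here, a reporter line (HEK293H, beta-lactamase under a UAS) measures PPARd signaling. Compounds are tested against agonist L165041 at 300 nM final concentration over 17 h at 37 C, with fluorescence read after substrate.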

[18] = molecular target: Bile acid receptor (Homo sapiens) (UniProt Q96RI1); test: qHTS assay to identify small molecule agonists of the farnesoid-X-receptor (FXR) signaling pathway (AID 743220; active means well fitted activation curve with a large enough effect in the signal ratio in the repeat runs, not every such curve was filed as active; the % refers to the signal ratio)
Chain of Bile acid receptor (Homo sapiens) (Q96RI1 whole entry, looked up): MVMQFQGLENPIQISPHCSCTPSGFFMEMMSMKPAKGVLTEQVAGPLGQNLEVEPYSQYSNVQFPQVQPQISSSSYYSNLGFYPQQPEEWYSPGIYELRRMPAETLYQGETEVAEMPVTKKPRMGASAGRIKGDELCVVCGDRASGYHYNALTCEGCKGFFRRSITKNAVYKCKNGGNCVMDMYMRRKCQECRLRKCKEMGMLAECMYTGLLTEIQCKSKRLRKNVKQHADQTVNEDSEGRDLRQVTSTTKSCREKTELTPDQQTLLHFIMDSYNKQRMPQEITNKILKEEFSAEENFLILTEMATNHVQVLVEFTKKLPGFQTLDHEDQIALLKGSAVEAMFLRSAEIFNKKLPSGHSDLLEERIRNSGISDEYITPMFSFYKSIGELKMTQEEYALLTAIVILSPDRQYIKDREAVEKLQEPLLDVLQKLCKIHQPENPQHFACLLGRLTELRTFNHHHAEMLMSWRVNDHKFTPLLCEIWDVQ
Procedure, shortened: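 FXR-UAS-bla HEK 293T cells carrying a UAS-driven beta-lactamase reporter were plated for 5 h at 37C/5% CO2, then exposed to DMSO-dissolved Tox21 10K compounds for 16 h at 37C. A LiveBLAzer B/G FRET substrate was loaded for 2 h at room temperature before fluorescence reading.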

[19] = molecular target: Bile acid receptor (Homo sapiens) (UniProt Q96RI1); test: qHTS assay to identify small molecule antagonists of the farnesoid-X-receptor (FXR) signaling pathway (AID 743217; active means well fitted inhibition curve with a large enough effect in the signal ratio in the repeat runs, not every such curve was filed as active; the % refers to the signal ratio)
Procedure, shortened: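 Test compounds are pin-transferred onto FXR-bla HEK 293T cells, then chenodeoxycholic acid is added at 50 uM final. After 16 h at 37 °C, LiveBLAzer B/G substrate is applied for 2 h at room temperature and fluorescence read.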

[20] = qHTS assay to identify aromatase inhibitors - cell viability counter screen (AID 743084);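 further: cells stimulated with testosterone during compound exposure; nearly all actives have a fitted effect of over 55% in size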

Row | SMILES | Potency [1] | Potency [2] | Potency [3] | Potency [4] | Potency [5] | Potency [6] | Potency [7] | outcome [8] | outcome [9] | Potency [10] | Potency [11] | Potency [12] | Potency [13] | Potency [14] | outcome [15] | outcome [16] | outcome [17] | outcome [18] | outcome [19] | Potency [20]
1 | CCc1cnc(C(=O)O)c(C(=O)O)c1 | inactive | inactive | inactive | inactive | inactive | inactive | inactive | inactive | inactive | inactive | inactive | inactive | inactive | inactive | inactive | inactive |  |  |  | 
2 | O=Cc1ccc(Cl)c([N+](=O)[O-])c1 | inactive | inactive | inactive | inactive | inactive |  | inactive |  |  |  | inactive | inactive | inactive |  | inactive |  | inactive | inactive |  | 
3 | CC[C@H](NC(C)C)[C@H](O)c1ccc(O)c2[nH]c(=O)ccc12 | inactive | inactive |  | inactive | inactive | inactive | inactive |  | inactive |  | inactive | inactive | inactive | inactive |  | inactive | inactive |  |  | 
4 | Nc1ccc(C(=O)Oc2ccccc2)c(O)c1 |  | inactive | inactive | inactive | inactive | inactive | inactive | inactive | inactive | inactive | inactive | inactive | inactive | inactive | inactive | inactive |  | inactive | inactive | 
5 | Cc1ccc(Cl)c(OCC(O)CNC(C)(C)C)c1 (stereo unspecified) |  |  |  | inactive | inactive | inactive | inactive | inactive | inactive |  | inactive |  | inactive | inactive | inactive | inactive |  |  |  | 
6 | Cc1c(-c2cccnc2)c2ccccc2n1CCCCC(=O)O |  | inactive |  |  | inactive |  | inactive | inactive | inactive |  |  | inactive | inactive | inactive | inactive | inactive | inactive | inactive | inactive | inactive
7 | O=C(C1CCCCC1)N1CC(=O)N2CCCc3ccccc3C2C1 (stereo unspecified) |  |  |  |  | inactive |  | inactive |  | inactive |  |  | inactive | inactive | inactive |  |  |  |  |  | 
8 | CC(C)(O)C(=O)O |  | inactive |  |  | inactive | inactive | inactive | inactive | inactive | inactive | inactive | inactive | inactive | inactive | inactive | inactive | inactive |  |  | 
9 | O=C(Cl)c1cc(Cl)cc(Cl)c1 | inactive |  | inactive |  | inactive |  | inactive |  | inactive |  | inactive | inactive | inactive |  | inactive | inactive |  |  |  | 
10 | CC(CC(C#N)(c1ccccc1)C(C)C)N(C)C (stereo unspecified) |  |  |  | inactive | inactive | inactive | inactive | inactive | inactive | inactive |  | inactive | inactive |  |  |  |  | inactive | inactive | 
11 | Cc1c(Nc2ncccc2C(=O)O)cccc1C(F)(F)F |  | inactive |  |  | inactive |  | inactive | inactive | inactive | inactive |  |  |  |  |  |  |  |  |  | inactive
12 | Cc1ccc2ccccc2c1[N+](=O)[O-] | inactive | inactive | inactive | inactive | inactive | inactive | inactive |  | inactive | inactive | inactive | inactive | inactive | inactive | inactive | inactive |  |  |  | 
13 | CCN(CC)CC(=O)OCC(=O)[C@@]1(O)CC[C@H]2[C@@H]3CCC4=CC(=O)CC[C@]4(C)[C@H]3[C@@H](O)C[C@@]21C |  |  |  |  | inactive | inactive | inactive |  | inactive |  | inactive | inactive | inactive | inactive | inactive |  |  |  |  | 
14 | CC(C)(C)c1cc(C=O)cc(C(C)(C)C)c1O |  |  |  | inactive | inactive | inactive | inactive | inactive | inactive | inactive |  | inactive | inactive | inactive | inactive | inactive |  | inactive | inactive | 
15 | Cc1cc(SC2=C(O)C[C@@](CCc3ccc(N)cc3)(C(C)C)OC2=O)c(C(C)(C)C)cc1CO | inactive | inactive |  |  | inactive |  | inactive | inactive | inactive |  | inactive | inactive | inactive | inactive | inactive | inactive |  | inactive |  | 
16 | CCC(=O)O[C@]1(C(=O)COC)[C@@H](C)C[C@H]2[C@@H]3CCC4=CC(=O)C=C[C@]4(C)C3(F)[C@@H](O)C[C@@]21C (stereo partly specified) |  |  |  | inactive | inactive | inactive | inactive |  | inactive | inactive | inactive | inactive | inactive | inactive | inactive | inactive | inactive | inactive | inactive | 
17 | CCC(C(=O)O)c1ccc(N2Cc3ccccc3C2=O)cc1 (stereo unspecified) |  |  |  | inactive | inactive |  | inactive | inactive | inactive | inactive | inactive | inactive | inactive | inactive | inactive | inactive | inactive |  |  | 
18 | CC/C=C\CCO |  | inactive |  |  | inactive | inactive | inactive | inactive | inactive | inactive |  | inactive |  | inactive | inactive |  |  | inactive | inactive | 
19 | COc1ccnc2c1CCCCC2S(=O)c1nc2ccccc2[nH]1 (stereo unspecified) |  |  |  |  | inactive | 3.35 µM (active) | inactive | inactive |  |  |  | inactive | inactive | inactive | inactive | inactive |  |  |  | 
